In PubChem BioAssay (NCI):
The panel holds about 79,000 compounds, 15% with a hit somewhere; the sample as a whole holds those more often. Active and inactive are the calls of the source. No stated cut-off is given here; in the data, active means growth inhibition above about 70%; inactive means the rest.

Test: NCI Yeast Anticancer Drug Screen. Data for the wt1 strain (AID 149);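 further: 0% = growth of vehicle-treated wt1 cultures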
Settings: S. cerevisiae wt1 strain (SPY 50644) growth inhibition, hits give high values
Procedure: Growth inhibition of yeast strains with defined genetic alterations is measured as a screen for potential anti-cancer activity. Selected strains with alterations in DNA damage repair or cell cycle control were exposed to compounds and growth inhibition was measured relative to vehicle treated controls. The strain used in this assay is wt1

Measured: growth inhibition

COc1c(O)c(C=O)c(Br)c(C=O)c1O
inactive: at 1.2 µM 0% | at 3.7 µM 5% | at 11.0 µM 4% | at 33.0 µM 17% | at 100.0 µM 68%

OCC(CO)C(c1cccc2ccccc12)c1cccc2ccccc12
active: at 11.0 µM 98% | at 33.0 µM 99% | at 100.0 µM 94%
inactive: at 1.2 µM -5% | at 3.7 µM 1%

O=C(/C=C(/c1ccccc1)N1CCCCC1)c1ccccc1
inactive: at 1.2 µM -1% | at 3.7 µM 4% | at 11.0 µM 1% | at 33.0 µM 9%
active: at 100.0 µM 94%

C=C(C(=C)n1nnc(C(=O)OC)c1C(=O)OC)n1nnc(C(=O)OC)c1C(=O)OC
inactive: at 1.2 µM -1% | at 3.7 µM 0% | at 11.0 µM 1% | at 33.0 µM 0% | at 100.0 µM 1%

CCc1nc2ccc(NCCN(C)C)c3c(=O)c4ccccc4n1c23
inactive: at 1.2 µM 25% | at 3.7 µM 29% | at 11.0 µM 31% | at 33.0 µM 22% | at 100.0 µM 22%

NC(=O)c1c([N+](=O)[O-])cc(C(F)(F)F)cc1[N+](=O)[O-]
inactive: at 1.2 µM 0% | at 3.7 µM 0% | at 11.0 µM 0% | at 33.0 µM 2% | at 100.0 µM 2%

CNC(=O)OCc1c(COC(=O)NC)c2n(c1C)-c1ccc(OC)cc1CCC2
active: at 33.0 µM 96% | at 100.0 µM 100%
inactive: at 1.2 µM -45% | at 3.7 µM -53% | at 11.0 µM -57%

Oc1ccc(SCc2ccc(NCc3ccccc3)cc2)cc1
active: at 100.0 µM 91%
inactive: at 1.2 µM -32% | at 3.7 µM -35% | at 11.0 µM -52% | at 33.0 µM -4%
